# Experimental data taken from PubChem BioAssay (NCATS).
# Values without a mark were called inactive. Inconclusive results are not listed. Activity calls are given as the source filed them. Unless noted, calls follow the shape of the dose curve; as a rule, active = well fitted curve in the direction sought with a large enough effect; inconclusive = small, poorly fitted or top-dose-only effect, or another doubt; inactive = no such curve, though single readings can be large; an effect the other way counts as inactive or inconclusive. Square brackets hold non-standard residues; d marks the D form. Peptide text beside a SMILES is read from it. * marks the point of attachment. Nva = CCC[C@H](N)C(=O)O; Cbz = O=C(OCc1ccccc1)*
# Biological target: Alpha-galactosidase (Coffea arabica) (UniProt Q42656)
# Sequence (Q42656 whole entry, looked up): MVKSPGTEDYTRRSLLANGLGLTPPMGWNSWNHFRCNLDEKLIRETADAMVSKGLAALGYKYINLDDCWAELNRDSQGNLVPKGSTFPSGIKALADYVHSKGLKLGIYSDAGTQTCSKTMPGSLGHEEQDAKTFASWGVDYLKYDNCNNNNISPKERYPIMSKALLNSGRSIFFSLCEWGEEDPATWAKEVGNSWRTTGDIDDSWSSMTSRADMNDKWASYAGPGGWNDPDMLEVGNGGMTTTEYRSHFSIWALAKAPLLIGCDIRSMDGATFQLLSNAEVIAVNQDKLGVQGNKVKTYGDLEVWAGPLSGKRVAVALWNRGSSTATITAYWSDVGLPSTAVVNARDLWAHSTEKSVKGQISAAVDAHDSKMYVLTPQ
# Experiment: Counterscreen for Glucocerebrosidase Inhibitors: qHTS Assay for Coffee Bean alpha-Galactosidase at pH 5.9 (AID 998);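 also: plate controls were uninhibited enzyme for no effect and no-enzyme basal signal for full effect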
# Conditions: coffee bean alpha-galactosidase enzyme assay; series mostly up to 76.9 µM; activity, negative = inhibition: at the top concentration
# How it was run: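 Compounds were titrated from 0.7 nM to 77 uM against green coffee bean alpha-galactosidase (2 nM) using 80 uM fluorogenic 4-methylumbelliferyl substrate. After 20 min at room temperature, reactions were stopped at pH 10 and read by fluorescence.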
Structure (SMILES),"activity, negative = inhibition [%]",outcome
Cc1cc(NC(=O)Nc2ccc3c(ccn3C)c2)sn1,-5.63,–
O=Nc1c(-c2c(O)[nH]c3cc(Br)ccc23)[nH]c2ccccc12,-3.96,–
COc1ccc(CCN(C)CCc2ccc(OC)c(OC)c2)cc1OC,-1.23,–
N#C/C(=C\c1ccc(O)c(O)c1)C(=O)NCCc1ccccc1,-1.78,–
CCN(CC)CCCCCCCCOC(=O)c1cc(OC)c(OC)c(OC)c1,-2.87,–
CC(C)Cc1ccc([C@H](C)C(=O)O)cc1,-1.83,–
COCCCCC(=NOCCN)c1ccc(C(F)(F)F)cc1,-4.63,–
Nc1nc(OCc2ccccc2)c2[nH]cnc2n1,-1.01,–
NC[C@@H]1O[C@H](C23CC4CC(CC(C4)C2)C3)Cc2c1ccc(O)c2O,3.65,–
Nc1ncnc2c1ncn2C1CCCC1,-1.77,–
Clc1nccc2c1ccc1ccccc12,0.237,–
C=C[C@H]1CN2CC[C@@H]1C[C@@H]2[C@@H](O)c1ccnc2ccc(OC)cc12,–,inactive

# System: not listed separately
# Experiment: Validation screen for inhibitors of Lassa infection (AID 463096; calls by dose curve; also: % is scaled to controls: 0 for no effect and ±100 for the full control effect)
# Conditions: Lassa virus infection, cell-based; series mostly up to 46.1 µM; activity change, negative = inhibition: at the top concentration
row,Structure (SMILES),"activity change, negative = inhibition [%]"
1,CN1CCC2(CCN3CCc4c(oc5ccccc45)C3C2)N(C)C1=O (stereo not given),-15.8
2,CN(C)CCCC1(c2ccc(F)cc2)OCc2cc(C#N)ccc21 (stereo not given),-19.1
3,Nc1nc(OCc2ccccc2)c2[nH]cnc2n1,-17.3
4,Clc1nccc2c1ccc1ccccc12,11.7

# System: not listed separately
# Experiment: Inducers of the Endoplasmic Reticulum Stress Response (ERSR) in human glioma: Validation (AID 504836); also: 0% is about no effect
# Conditions: human glioma cells, ER stress response reporter; series mostly up to 38.3 µM; activation: at the top concentration
# How it was run: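 ERSR induction read as luciferase luminescence (Bright-Glo, 10 min at room temperature) in stably transfected human U87-MG glioma cells exposed to compounds for 16 h, using GRP78 as sensor.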
row,Structure (SMILES),activation [%]
1,CN(C)CCCc1cc(C(=O)Nc2ccc(-c3ccncc3)cc2)ccc1O,-2.25
2,CN1CCC2(CCN3CCc4c(oc5ccccc45)C3C2)N(C)C1=O (stereo not given),-0.708
3,CCN(CC)CCCCCCCCOC(=O)c1cc(OC)c(OC)c(OC)c1,2.38
4,c1ccc(C(NCCNC(c2ccccc2)c2ccccc2)c2ccccc2)cc1,-4.1
5,CN(C)CCCC1(c2ccc(F)cc2)OCc2cc(C#N)ccc21 (stereo not given),0.707
6,Nc1nc(OCc2ccccc2)c2[nH]cnc2n1,0.753
7,NC[C@@H]1O[C@H](C23CC4CC(CC(C4)C2)C3)Cc2c1ccc(O)c2O,-3.96
8,Clc1nccc2c1ccc1ccccc12,4.49
9,C=CCNc1ncnc2ccc(Br)cc12,-3.48

# System: not listed separately
# Experiment: qHTS for Inhibitors of the Functional Ribonucleoprotein Complex (vRNP) of Lassa (LASV) Arenavirus: LASV Primary Screen - GLuc reporter signal (AID 1347082; calls by dose curve; tested in HEK293 reporter line; also: nearly all actives have a fitted effect of over 60% in size; also: potency is read from the fitted curve at half-maximal effect; as to activity change, negative = inhibition: % is scaled to controls: 0 for no effect and ±100 for the full control effect)
# Conditions: LASV minigenome vRNP, Gaussia luciferase reporter; series mostly up to 57.5 µM; activity change, negative = inhibition: at the top concentration
Structure (SMILES),"activity change, negative = inhibition",Potency
COc1cc(C[C@@H](CO)[C@H](CO)Cc2ccc(O)c(OC)c2)ccc1O,13.8%,–
CCC[C@@H](C=O)NC(=O)[C@H](CC(C)C)NC(=O)[C@H](CC(C)C)NC(=O)OCc1ccccc1 (Cbz-Leu-Leu-[Nva]-aldehyde),–,3.43 µM (active)
Cc1cc(NC(=O)Nc2ccc3c(ccn3C)c2)sn1,-19.7%,–
CC1=C(C(=O)Nc2cc3cn[nH]c3cc2F)C(c2ccc(Cl)cc2F)N=C(c2ccnc(Cl)c2)N1 (stereo not given),-15.9%,–
CC(C)n1cnc2c(NCCCCCCNC(=O)OC(C)(C)C)nc(NCCO)nc21,-12.1%,–
O=Nc1c(-c2c(O)[nH]c3cc(Br)ccc23)[nH]c2ccccc12,67%,–
NC(=O)c1noc([C@H](CCCC2CCCCC2)CC(=O)NO)n1,-10.3%,–
CN(C)CCCc1cc(C(=O)Nc2ccc(-c3ccncc3)cc2)ccc1O,-7.88%,–
N#Cc1cc(NC(=O)Nc2nnc(-c3ccncc3)s2)ccc1-c1cn[nH]c1,-2.91%,–
COc1ccc(CCN(C)CCc2ccc(OC)c(OC)c2)cc1OC,3.51%,–
CN1CCC2(CCN3CCc4c(oc5ccccc45)C3C2)N(C)C1=O (stereo not given),-34%,–
N#C/C(=C\c1ccc(O)c(O)c1)C(=O)NCCc1ccccc1,0.32%,–
COc1cc(NC(=O)c2ccc(-c3ccc(Cl)cc3)o2)cc(OC)c1,–,34.3 µM (active)
Cc1c(CCOc2ccc(C(=O)O)cc2)c2cc(Cl)ccc2n1C(c1ccccc1)c1ccccc1,-3.37%,–
CCN(CC)CCCCCCCCOC(=O)c1cc(OC)c(OC)c(OC)c1,-4.97%,–
COc1ccc(-c2oc3c(CC=C(C)C)c(O)cc(O)c3c(=O)c2O)cc1,-35%,–
CCS(=O)(=O)Nc1ccc2[nH]c(O)c(C(=Nc3ccc(CN4CCCCC4)cc3)c3ccccc3)c2c1,–,9.68 µM (active)
c1ccc(C(NCCNC(c2ccccc2)c2ccccc2)c2ccccc2)cc1,-37.7%,–
CN(C)CCCC1(c2ccc(F)cc2)OCc2cc(C#N)ccc21 (stereo not given),–,inactive
COC(=O)[C@H]1[C@H]2C[C@@H]3c4[nH]c5ccccc5c4CCN3C[C@H]2C[C@@H](OC(=O)c2cc(OC)c(OC)c(OC)c2)[C@@H]1OC,-26%,–

Structure (SMILES),"activity change, negative = inhibition",Potency
Brc1ccc([C@H]2CN3CCSC3=N2)cc1,-1.72%,–
COc1ccc2ccc(=O)oc2c1CC=C(C)C,4.16%,–
CC(C)Cc1ccc([C@H](C)C(=O)O)cc1,0.115%,–
COCCCCC(=NOCCN)c1ccc(C(F)(F)F)cc1,3.46%,–
CCCCOc1c(C(=O)c2c(F)cc(C)cc2F)cnc2n[nH]cc12,–,5.44 µM (active)
Nc1nc(OCc2ccccc2)c2[nH]cnc2n1,-3.14%,–
COc1c2ccoc2cc2oc(=O)ccc12,-2.19%,–
NC[C@H]1O[C@H](O[C@@H]2[C@@H](O)[C@@H](O[C@H]3O[C@H](CO)[C@@H](O)[C@H](N)[C@@H]3O)[C@H](N)C[C@@H]2N)[C@H](O)[C@@H](O)[C@H]1O,6.63%,–
COc1cccc2c1C(=O)c1c(O)c3c(c(O)c1C2=O)C[C@@](O)(C(=O)CO)C[C@@H]3O[C@H]1C[C@H](N)[C@H](OC2CCCCO2)[C@H](C)O1 (stereo not given in full),-34.7%,–
CC=C1C2C=C(C)CC1(N)c1ccc(=O)[nH]c1C2 (stereo not given),5.13%,–
NC[C@@H]1O[C@H](C23CC4CC(CC(C4)C2)C3)Cc2c1ccc(O)c2O,-5.02%,–
CCOC(=O)C1=C(C)NC2=C(C(=O)CC(C)(C)C2)C1c1ccc(-c2ccccc2)cc1 (stereo not given),-10.3%,–
CC[C@@]1(O)C[C@H](O[C@H]2C[C@H](N(C)C)[C@H](O[C@H]3C[C@H](O)[C@H](O[C@H]4CCC(=O)[C@H](C)O4)[C@H](C)O3)[C@H](C)O2)c2c(cc3c(c2O)C(=O)c2c(O)cccc2C3=O)[C@@H]1C(=O)OC,-22.7%,–
Nc1ncnc2c1ncn2C1CCCC1,7.17%,–
Clc1nccc2c1ccc1ccccc12,-2.13%,–
C=CCNc1ncnc2ccc(Br)cc12,-22.6%,–
C=C[C@H]1CN2CC[C@@H]1C[C@@H]2[C@@H](O)c1ccnc2ccc(OC)cc12,-20.3%,–
O=c1c2ccccc2oc2ccccc12,-14.8% [at 115 µM],–
CS(=O)(=O)c1ccc(C2=C(c3ccccc3)C(=O)OC2)cc1,0.759%,–
CN(N=O)C(=O)N[C@H]1C(O)OC(CO)[C@@H](O)[C@H]1O (stereo not given in full),-14.8%,–
